{"source": "PubChem BioAssay (EPA / NIEHS)", "note": "Records with an inconclusive call do not appear. The source made the active and inactive calls. Rule for the calls: active = hit-call score of the fitted dose curve at least 0.9, where 1 is the maximum; inconclusive = response in the unintended direction; inactive = score below 0.9.", "data": [{"experiment": "ATG_Hpa5_TRANS: Attagene TRANS-FACTORIAL HepG2 Assay for human GAL4-Hpa5 Hepatocyte Transcription Factor Basal Promoter (AID 2282975);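 note: hits are increases in reporter mRNA over DMSO baseline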", "conditions": "HepG2 Attagene GAL4-Hpa5 transcription reporter", "description": "ATG_TRANS is a cell-based, multiplexed-readout assay that uses HepG2, a human liver cell line, with measurements taken at 24 hours after chemical dosing in a 24-well plate.ATG_Hpa5_TRANS is one of 30 assay component(s) measured or calculated from the ATG_TRANS assay. It is designed to make measurements of mRNA induction, a form of inducible reporter, as detected with fluorescence intensity signals by Reverse transcription polymerase chain reaction (RT-PCR) and Capillary electrophoresis technology.Data from the assay component ATG_Hpa5_TRANS was analyzed into 1 assay endpoint. This assay endpoint, ATG_Hpa5_TRANS, was analyzed in the positive analysis fitting direction relative to DMSO as the negative control and baseline of activity. Using a type of inducible reporter, measures of mRNA for gain-of-signal activity can be used to understand the background control at the transcription factor-level as they relate to the gene . Furthermore, this assay endpoint can be referred to as a secondary readout, because this assay has produced multiple assay endpoints where this one serves a background control function. To generalize the intended target to other relatable targets, this assay endpoint is annotated to the background measurement intended target family, where the subfamily is internal marker.\nHuman liver HepG2 cells are transiently transfected with multiple reporter transcription units (MRTUs) in 6-well plates using FuGene 6 reagent (Roche; 3 ml FuGene/1 mg DNA). The MRTU constructs are regulated by a cis-regulating element (promoter). […] A major difference between the CIS and TRANS system is that in CIS activities of endogenous TFs are measured, whereas the TRANS assay evaluates changes in activities of exogenous, chimeric NR-Gal4 proteins. […] At the end of 24 hour incubation, total RNA was isolated using TriZol reagent (Invitrogen). The isolated RNA is then reverse-transcribed using oligo(dT) primer and Mo-MLV reverse transcriptase (Invitrogen) with DNAse I (Ambion) treatment for 30 min. The one-tenth of the produced cDNA was amplified by PCR using Taq DNA polymerase (Invitrogen) and two reporter sequence-specific primers. The PCR products were fluorescently labeled by primer extension with 6-arboxyfluorescein (6-FAM) 5'-labeled reporter sequence-specific primer (2 min at 95 C, 20 s at 68 C and 10 min at 72 C) and these products were digested with 5U of HpaI (New England Biolabs) for 2h at 37 C. The fragments were purified using Qiaquick PCR columns (Qiagen), analyzed on an ABI 3130xL genetic analyzer (Applied Biosystems) with peak positions identified by using a set of X-rhodamine (ROX)-labeled MapMarker1000 molecular weight standards (BioVentures). The raw capillary electrophoresis data was processed using Attagraph software (Attagene).", "values": [{"compound": "CCOc1cc(Oc2ccc(C(F)(F)F)cc2Cl)ccc1[N+](=O)[O-]", "outcome": "inactive"}, {"compound": "C=CC1(C)OC(=O)N(c2cc(Cl)cc(Cl)c2)C1=O", "note": "(stereo not drawn)", "outcome": "inactive"}, {"compound": "COC(=O)N(OC)c1ccccc1COc1ccn(-c2ccc(Cl)cc2)n1", "outcome": "inactive"}, {"compound": "COc1nc(NC(C)C)nc(NC(C)C)n1", "outcome": "inactive"}, {"compound": "Cc1ccc(-c2c(Cl)nc(C#N)n2S(=O)(=O)N(C)C)cc1", "outcome": "inactive"}, {"compound": "CCc1nn(C)c(C(=O)NCc2ccc(C(C)(C)C)cc2)c1Cl", "outcome": "inactive"}, {"compound": "CNC(=O)ON=CC(C)(C)SC", "outcome": "inactive"}, {"compound": "N#CC(CCc1ccc(Cl)cc1)(Cn1cncn1)c1ccccc1", "note": "(stereo not drawn)", "outcome": "inactive"}, {"compound": "CCCCC(CC)COC(=O)c1ccccc1C(=O)OCC(CC)CCCC", "note": "(stereo not drawn)", "outcome": "inactive"}, {"compound": "Cc1c(F)c(F)c(COC(=O)C2C(/C=C(\\Cl)C(F)(F)F)C2(C)C)c(F)c1F", "note": "(stereo not drawn)", "outcome": "inactive"}, {"compound": "COc1ccc(C(c2ccc(OC)cc2)C(Cl)(Cl)Cl)cc1", "outcome": "inactive"}, {"compound": "C=CCC1=C(C)[C@@H](OC(=O)[C@@H]2[C@@H](C=C(C)C)C2(C)C)CC1=O", "outcome": "inactive"}, {"compound": "CCOP(=S)(OCC)SCn1c(=O)oc2cc(Cl)ccc21", "outcome": "inactive"}, {"compound": "CCCCNC(=O)OCC#CI", "outcome": "inactive"}, {"compound": "CC1COC(Cn2cncn2)(c2ccc(Oc3ccc(Cl)cc3)cc2Cl)O1", "note": "(stereo not drawn)", "outcome": "inactive"}, {"compound": "CCCN(CCC)c1c([N+](=O)[O-])cc(S(N)(=O)=O)cc1[N+](=O)[O-]", "outcome": "inactive"}, {"compound": "CCNc1nc(Cl)nc(NCC)n1", "outcome": "inactive"}, {"compound": "CC(C)Oc1cc(-n2nc(C(C)(C)C)oc2=O)c(Cl)cc1Cl", "outcome": "inactive"}, {"compound": "C#CCOS(=O)OC1CCCCC1Oc1ccc(C(C)(C)C)cc1", "note": "(stereo not drawn)", "outcome": "inactive"}, {"compound": "Fc1ccc(Oc2ccnc3cc(Cl)cc(Cl)c23)cc1", "outcome": "inactive"}, {"compound": "CO/C=C(/C(=O)OC)c1ccccc1Oc1cc(Oc2ccccc2C#N)ncn1", "outcome": "inactive"}, {"compound": "COc1nc(C)nc(NC(=O)NS(=O)(=O)c2ccccc2CCC(F)(F)F)n1", "outcome": "inactive"}, {"compound": "CC(Oc1ccc(Cl)cc1Cl)C(=O)O", "note": "(stereo not drawn)", "outcome": "inactive"}, {"compound": "COP(=S)(OC)Oc1nc(Cl)c(Cl)cc1Cl", "outcome": "inactive"}, {"compound": "Cc1cc(Cl)ccc1OCC(=O)O", "outcome": "inactive"}, {"compound": "CCCC1COC(Cn2cncn2)(c2ccc(Cl)cc2Cl)O1", "note": "(stereo not drawn)", "outcome": "inactive"}, {"compound": "COP(N)(=O)SC", "note": "(stereo not drawn)", "outcome": "inactive"}, {"compound": "O=C(O)c1nc(Cl)ccc1Cl", "outcome": "inactive"}, {"compound": "OC(c1ccc(Cl)cc1)(c1cncnc1)c1ccccc1Cl", "note": "(stereo not drawn)", "outcome": "inactive"}, {"compound": "O=C(Nc1ccccc1)Nc1ccnc(Cl)c1", "outcome": "inactive"}, {"compound": "CC(C)C1(C)N=C(c2nc3ccccc3cc2C(=O)O)NC1=O", "note": "(stereo not drawn)", "outcome": "inactive"}, {"compound": "COC(=O)C(C)Oc1ccc(Oc2ccc(Cl)cc2Cl)cc1", "note": "(stereo not drawn)", "outcome": "inactive"}, {"compound": "CCOC(=O)C(Cl)Cc1cc(-n2nc(C)n(C(F)F)c2=O)c(F)cc1Cl", "note": "(stereo not drawn)", "outcome": "inactive"}]}]}
